Compound activity deposited in PubChem by National Center for Advancing Translational Sciences (NCATS).
This excerpt belongs to a sample that is enriched for hits.
Pf Dd2 growth – inhibitors of Plasmodium falciparum Dd2 growth. P. falciparum Dd2 growth, SYBR Green, 72 h. Potency, µM (top dose mostly 28.9 µM), without a hit: at the highest dose activity, negative = inhibition, actives largely listed as inhibitors. hit rate 4.3% among 120,000. AID 1347417; active means well fitted inhibition curve with a large enough effect;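 further: plate controls were DMSO vehicle for no effect and reference drug for full effect; nearly all actives have a fitted effect of over 65% in size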
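Readout: SYBR Green fluorescence, 485 nm excitation, 535 nm emission, after ~16 h lysis at 37C. Before that, Dd2-infected red cells (2.5% hematocrit) grew 72 h with compound, 29 uM top final concentration.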
Numbers without * were called inactive; i = inactive; [ ] = another dose, or the depositor's remark. Potency means the concentration at half of the fitted maximal effect.

SMILES	Pf Dd2 growth
CCN1c2cc(C(=O)Nc3ccc(C)cc3)ccc2C(=O)N2CCCCCC21 (configuration not stated)	i
CC(=O)c1ccc(NC(=O)CC2Nc3cc(C)c(C)cc3NC2=O)cc1 (configuration not stated)	5.01µM*
COc1cc2c(cc1OC)C(CNC(=O)c1cccs1)N(C(=O)Nc1ccc(C)cc1)CC2 (configuration not stated)	-2.9%
Cc1c(C(=O)NCc2ccc(F)cc2)sc2nc3n(c(=O)c12)CCC3	3.6%
O=C(N[C@@H]1CCN(C(=O)CCCn2cccn2)C[C@H]1O)c1ccccn1	-3.5%
COc1ccc(CNC(=O)CC[C@@H]2CNC(=O)[C@@H]3C[C@H](NCc4ccc(N(C)C)cc4)CN23)cc1	-2.8%
Cc1cc(OCC(=O)N(Cc2ccc(N(C)C)cc2)Cc2ccco2)cc(C)c1Cl	3.8%
COc1cccc(-c2noc(CC3CCN(C(=O)c4ccc(C)cc4)CC3)n2)c1	i
COc1cccc([S+](=O)([O-])N2CCC3(CC2)CC(=O)c2ccccc2O3)c1	i
CC(=O)N1CCC2(CC1)OC(=O)N(Cc1ccccc1F)C2(C)c1ccccc1 (configuration not stated)	i
CCCN(CCC)C(=O)C1CCCN(c2ncnc3onc(-c4ccc(F)cc4)c23)C1 (configuration not stated)	-9.0%
CC(C)C[C@@H]1N[C@H](C(=O)NC2CCCC2)Cc2c[nH]c3cccc1c23	12.6µM*
CC(C)C1CN(C(=O)CNC(=O)N(C)C)CCCN1Cc1ccc(F)cc1 (configuration not stated)	-19.3%
c1cc(-c2nnc([C@H]3CCN(Cc4ncc[nH]4)C3)o2)ccn1	-16.8%[44.1 µM]
COc1ccc(-c2cc(C[C@@H]3CC[C@H](O)[C@@H](CNC(=O)Nc4ccccc4)O3)no2)cc1	i
CN1CCN(c2nc3c(c(=O)[nH]2)CCN(Cc2cccc(F)c2F)CC3)CC1	i[5.79 µM]
Cc1noc(C)c1S(=O)(=O)N1CCC2(CC1)CC(N1CCN(C)CC1)CCO2 (configuration not stated)	-22.0%
Cn1c(=O)n(C)c2cc(N3CCCC3)c(NC(=O)Nc3ccccc3)cc21	i
N#C/C(=C/c1cn(Cc2ccccc2Cl)c2ccccc12)C(=O)Nc1cccc(Cl)c1	i
O=C(CCc1ccccc1)N1CCC(Cc2nc(-c3ccc(F)cc3)no2)CC1	i
COc1ccc(-c2cn3c(n2)CO[C@@H](CNS(=O)(=O)c2ccc(C)cc2)C3)cc1	12.6µM*
COc1cc(CCC(=O)N2CC(c3noc(C4CCCN4C)n3)C2)on1 (configuration not stated)	0.7%
O=[S+]([O-])(c1cccc(C(F)(F)F)c1)N1CCc2nc(C3CC3)nc(-c3ccc(Cl)cc3)c2C1	-11.1%
COc1ccccc1C(=O)N1CCCN(Cc2ccc3c(c2)OCO3)c2ccccc21	i
O=C(c1ccoc1)N1C[C@@H](CO)[C@H](c2ccccn2)C1	11.9%
SMILES	Pf Dd2 growth
CCN(CC)[C@H]1[C@@H]2OC[C@@H](O2)[C@@H](NCC2CCCCC2)[C@@H]1O	10µM*
O=C([C@@H]1C[C@H](Oc2cccnc2)CN1C(=O)c1ccc2ncccc2c1)N1CCCC1	0.3%
CO[C@H]1[C@H](NC(=O)Cc2ccc(O)cc2)c2ccccc2C12CCNCC2	-18.0%
Cn1cnc(S(=O)(=O)N2CCCN(C(=O)c3nccn3C)CCNC(=O)CC2c2ccccc2)c1 (configuration not stated)	9.1%
CN1C(=O)CC(C(=O)O)C12CCN(Cc1ncccn1)CC2 (configuration not stated)	-6.3%
CCc1cccc(C)c1NC(=O)CCS(=O)(=O)c1cc(Br)cc2c1N(C(=O)C1CC1)CC2	-18.6%
COc1cc2c(cc1OC)C(COc1ccc3c(C)cc(=O)oc3c1)N(C(=O)c1cccc(C)c1)CC2 (configuration not stated)	5.01µM*
Cc1ccc(OCC(=O)N2CCN(CCc3ccncc3)CC2)cc1C	10µM*
O=C(Nc1ccc(C2(C(=O)O)CCC2)cc1)C1CC1	0.4%
COc1cc2c(cc1OC)C(COc1ccccc1OC)N(C(=O)c1ccc(S(=O)(=O)N(C)C)cc1)CC2 (configuration not stated)	i
CN(CC1CCOCC1)C(=O)Cc1cccc(Cl)c1	4.7%
CC(C)(Oc1nn(CC2CC2)c2ccc(CN3CCCC3)cc12)C(=O)NC1CC1	-32.4%[44.1 µM]
CC(C)CCN(C1CCOCC1)C1CCN(Cc2ccc[nH]2)CC1	3.16µM*
COC(=O)c1ccc2c(c1)nc1n2[C@@H](CNC(=O)CC(C)(C)C)COC1	-20.0%[44.1 µM]
Cc1ccc(-c2csc(-c3c(N)c(C(=O)c4ccc5c(c4)OCO5)n4ccccc34)n2)cc1C	i
O=C(c1ccncc1)N1CCC2(CN[S+](=O)([O-])c3cnccc3O2)C1 (configuration not stated)	13.1%
O=C(CCC[C@H]1NC[C@@H]2C[C@H]1CN(Cc1ccccc1)C2)NCCN1CCCCC1	-23.9%
COc1ccc(C(=O)N2CCCCCCNC(=O)CC2)cc1F	-8.4%
O=C(NCc1ccccc1)N1CC[C@H]2COC(=O)N2c2cc(F)ccc2C1	15.5%[44.1 µM]
CSCCC(=O)N1CCCC1C(=O)Nc1cccc(-n2cccn2)c1 (configuration not stated)	-11.6%
CCNC(=O)N[C@H]1CC[C@]2(C)CC[C@@H](C(C)C(=O)NC3CCCC3)[C@H](O)[C@H]2[C@@H]1C (some centres not stated)	-0.7%[44.1 µM]
c1ccc(-n2cc(CN3CCCCC3c3ccccn3)nn2)cc1 (configuration not stated)	-11.1%
CN(CCc1noc(C2CN(C(=O)c3ccncn3)C2)n1)C(=O)C1CC1	11.7%
CN(C)c1cccc(-c2cnc(Nc3ccc4c(c3)OCCO4)c3c2CCO3)c1	-28.5%[44.1 µM]
CCN(C(=O)CSc1nc(-c2ccccc2)no1)c1ccccc1	3.16µM*
SMILES	Pf Dd2 growth
COc1ccc2c(c1)-c1nc(NC(=O)c3cc(Cl)ccc3OC)sc1CC2	-2.4%
O=C(c1ccncc1)N1CCC(Cc2nc(C3CCOCC3)no2)CC1	20.5%
CC(C)NC(=O)c1ccc(-c2nnc3ccc(NC(=O)C4CCC4)cn23)cc1	3.98µM*
CSCC(=O)N1C[C@@H](NC(=O)Nc2ccc(F)cc2F)C[C@H]1C(=O)N[C@H](Cc1ccccc1)C(N)=O	-6.2%
N#Cc1cccc(C(=O)Nc2ccc([C@@H](O)[C@H]3COCC(=O)N3Cc3ccccc3F)cc2)c1	-12.0%
CC(C)c1ccc(CC(=O)N2CCCc3ncc(C(=O)Nc4ccn(C)n4)cc32)cc1	-12.0%[44.1 µM]
Clc1cccc(Nc2cnc3ccc(N4CCOCC4)nn23)c1	-9.4%[44.1 µM]
COc1ccc(-c2c(C)c3cc(OC(=O)N4CCOCC4)ccc3oc2=O)cc1	-17.4%
COC(=O)C1=C(C)NC(=O)NC1c1ccc(C(C)C)cc1 (configuration not stated)	-14.5%
CCCn1cc(S(=O)(=O)c2ccccc2)c(=O)c2cc(F)c(N3CCCC3)cc21	-12.0%
COc1cccc(NC(=O)CSc2nc3c([nH]c4ccccc43)c(=O)n2-c2cc(C)cc(C)c2)c1	8.91µM*
CN(C)C[C@@H]1CN(Cc2cccnc2)C[C@H]1NC(=O)C1(C)CCOCC1	6.2%
O=C(NC1CC1)[C@@H]1CN(Cc2ccc(OC(F)(F)F)cc2)C[C@H]1CO	12.6µM*
O=C1Nc2ccccc2CC12CCN2Cc1cccnc1 (configuration not stated)	-7.9%[44.1 µM]
N#Cc1cccc(CN2CC3(COCC(=O)N(Cc4cccc(OC(F)(F)F)c4)C3)C2)c1	-23.6%
COc1ccccc1N1CCN(C(=O)CSc2nc(-c3ccc(C(C)C)cc3)no2)CC1	0.355µM*
O=C(Cc1ccccc1)N1CCNc2cnc(Nc3ccccc3)nc2C1	-20.4%[44.1 µM]
Cc1ccsc1C(=O)N(C)CC1(C)CCOCC1	-1.9%
CCCn1cc(S(=O)(=O)c2ccc(CC)cc2)c(=O)c2cc(F)c(N3CCN(C)CC3)cc21	7.08µM*
